# In article PMC11006913:
# Residue numbers refer to the chain shown, from its start.
# Columns and labels:
# Experiment in all cases: PBM; 200 nM protein, PBS
# Settings in all cases: dsDNA, one strand shown
# PAX4 [1] = molecular target: T1, PAX4 (Homo sapiens, UniProt O43316 9-242, R200K)
# T1 sequence: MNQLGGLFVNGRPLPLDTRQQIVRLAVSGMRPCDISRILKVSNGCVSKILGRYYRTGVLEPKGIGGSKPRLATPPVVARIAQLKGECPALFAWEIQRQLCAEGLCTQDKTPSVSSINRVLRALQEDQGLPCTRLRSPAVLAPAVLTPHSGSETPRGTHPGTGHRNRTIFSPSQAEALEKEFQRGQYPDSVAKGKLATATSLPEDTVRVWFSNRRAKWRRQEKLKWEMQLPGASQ
# PAX4 [2] = molecular target: T2, PAX4 (Homo sapiens, UniProt O43316 9-242)
# T2 sequence: T1 sequence with K192R
# PAX4 [3] = molecular target: T3, PAX4 (Homo sapiens, UniProt O43316 9-242, R200Q)
# T3 sequence: T1 sequence with K192Q
# PAX4 [4] = molecular target: T4, PAX4 (Homo sapiens, UniProt O43316 9-242, F177V)
# T4 sequence: T1 sequence with F169V, K192R
# PAX4 [5] = molecular target: T5, PAX4 (Homo sapiens, UniProt O43316 9-242, F177Y)
# T5 sequence: T1 sequence with F169Y, K192R
# PROP1 [6] = molecular target: PROP1 (Homo sapiens, UniProt O75360 56-141)
# PROP1 (Homo sapiens, UniProt O75360 56-141), sequence (O75360 56-141): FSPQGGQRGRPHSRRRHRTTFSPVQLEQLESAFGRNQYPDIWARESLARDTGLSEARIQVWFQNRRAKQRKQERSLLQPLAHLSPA
# PROP1 [7] = molecular target: PROP1 (Homo sapiens, UniProt O75360 56-141, R99H)
# PROP1 (Homo sapiens, UniProt O75360 56-141, R99H), sequence (O75360 56-141 R99H): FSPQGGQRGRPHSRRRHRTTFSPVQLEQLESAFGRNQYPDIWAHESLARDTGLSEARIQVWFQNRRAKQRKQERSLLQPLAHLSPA
# PROP1 [8] = molecular target: PROP1 (Homo sapiens, UniProt O75360 56-141, F88S)
# PROP1 (Homo sapiens, UniProt O75360 56-141, F88S), sequence (O75360 56-141 F88S): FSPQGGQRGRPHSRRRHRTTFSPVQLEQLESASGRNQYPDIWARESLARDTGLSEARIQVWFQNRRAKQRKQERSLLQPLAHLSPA
# PAX4 [9] = molecular target: T6, PAX4 (Homo sapiens, UniProt O43316 9-242, R227W)
# T6 sequence: T1 sequence with K192R, R219W
# ALX3 [10] = molecular target: ALX3 (Homo sapiens, UniProt O95076 139-225, N203Q)
# ALX3 (Homo sapiens, UniProt O95076 139-225, N203Q), sequence (O95076 139-225 N203Q): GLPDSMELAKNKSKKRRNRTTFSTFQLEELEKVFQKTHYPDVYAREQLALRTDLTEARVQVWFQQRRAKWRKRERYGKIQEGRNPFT
# ALX3 [11] = molecular target: ALX3 (Homo sapiens, UniProt O95076 139-225)
# ALX3 (Homo sapiens, UniProt O95076 139-225), sequence (O95076 139-225): as the sequence (O95076 139-225 N203Q) above, with Q65N counted along it
# ALX3 [12] = molecular target: ALX3 (Homo sapiens, UniProt O95076 139-225, L168Q)
# ALX3 (Homo sapiens, UniProt O95076 139-225, L168Q), sequence (O95076 139-225 L168Q): as the sequence (O95076 139-225 N203Q) above, with L30Q, Q65N counted along it
# ALX3 [13] = molecular target: ALX3 (Homo sapiens, UniProt O95076 139-225, L168V)
# ALX3 (Homo sapiens, UniProt O95076 139-225, L168V), sequence (O95076 139-225 L168V): as the sequence (O95076 139-225 N203Q) above, with L30V, Q65N counted along it
# ALX3 [14] = molecular target: ALX3 (Homo sapiens, UniProt O95076 139-225, N203S)
# ALX3 (Homo sapiens, UniProt O95076 139-225, N203S), sequence (O95076 139-225 N203S): as the sequence (O95076 139-225 N203Q) above, with Q65S counted along it
# HOXD13 [15] = molecular target: HOXD13 (Homo sapiens, UniProt P35453 263-343, T313R)
# HOXD13 (Homo sapiens, UniProt P35453 263-343, T313R), sequence (P35453 263-343 T313R): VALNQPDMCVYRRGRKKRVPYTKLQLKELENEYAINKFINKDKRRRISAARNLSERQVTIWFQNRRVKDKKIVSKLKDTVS
# HOXD13 [16] = molecular target: HOXD13 (Homo sapiens, UniProt P35453 263-343)
# HOXD13 (Homo sapiens, UniProt P35453 263-343), sequence (P35453 263-343): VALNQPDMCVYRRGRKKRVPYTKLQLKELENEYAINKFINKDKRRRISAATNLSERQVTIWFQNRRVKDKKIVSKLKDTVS
# HOXD13 [17] = molecular target: HOXD13 (Homo sapiens, UniProt P35453 263-343, T313A)
# HOXD13 (Homo sapiens, UniProt P35453 263-343, T313A), sequence (P35453 263-343 T313A): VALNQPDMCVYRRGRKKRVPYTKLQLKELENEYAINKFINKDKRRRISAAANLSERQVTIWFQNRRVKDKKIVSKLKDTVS
# NKX2-6 [18] = molecular target: T7, NKX2-6 (Homo sapiens, UniProt A6NCS4 118-204)
# T7 sequence: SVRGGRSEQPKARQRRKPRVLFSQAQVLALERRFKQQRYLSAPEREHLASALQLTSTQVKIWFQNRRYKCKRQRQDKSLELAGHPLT
# NKX2-6 [19] = molecular target: T8, NKX2-6 (Homo sapiens, UniProt A6NCS4 118-204, F151L)
# T8 sequence: T7 sequence with F34L
# HOXA2 [20] = molecular target: HOXA2 (Homo sapiens, UniProt O43364 129-215, R185T)
# HOXA2 (Homo sapiens, UniProt O43364 129-215, R185T), sequence (O43364 129-215 R185T): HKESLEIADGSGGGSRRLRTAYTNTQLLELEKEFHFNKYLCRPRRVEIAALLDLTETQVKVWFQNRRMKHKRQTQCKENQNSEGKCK
# PITX2 = PITX2 (Homo sapiens, UniProt Q99697 72-157)
# HOXA2 [21] = molecular target: HOXA2 (Homo sapiens, UniProt O43364 129-215, R185K)
# HOXA2 (Homo sapiens, UniProt O43364 129-215, R185K), sequence (O43364 129-215 R185K): as the sequence (O43364 129-215 R185T) above, with T57K counted along it
# HOXA2 [22] = molecular target: HOXA2 (Homo sapiens, UniProt O43364 129-215, Y150S)
# HOXA2 (Homo sapiens, UniProt O43364 129-215, Y150S), sequence (O43364 129-215 Y150S): as the sequence (O43364 129-215 R185T) above, with Y22S, T57R counted along it
# HOXA2 [23] = molecular target: HOXA2 (Homo sapiens, UniProt O43364 129-215)
# HOXA2 (Homo sapiens, UniProt O43364 129-215), sequence (O43364 129-215): as the sequence (O43364 129-215 R185T) above, with T57R counted along it
sequence,measurement,setting,value
CCGTCCGA,binding signal,PAX4 [1],"9.27 upbm affinity estimate (log intensity, higher = more binding, comparable within an allelic series)"
same,binding signal,PAX4 [2],"9.39 upbm affinity estimate (log intensity, higher = more binding, comparable within an allelic series)"
same,binding signal,PAX4 [3],"9.28 upbm affinity estimate (log intensity, higher = more binding, comparable within an allelic series)"
same,binding signal,PAX4 [4],"9.26 upbm affinity estimate (log intensity, higher = more binding, comparable within an allelic series)"
same,binding signal,PAX4 [5],"9.27 upbm affinity estimate (log intensity, higher = more binding, comparable within an allelic series)"
same,binding signal,PROP1 [6],"6.64 upbm affinity estimate (log intensity, higher = more binding, comparable within an allelic series)"
same,binding signal,PROP1 [7],"6.59 upbm affinity estimate (log intensity, higher = more binding, comparable within an allelic series)"
same,binding signal,PROP1 [8],"6.67 upbm affinity estimate (log intensity, higher = more binding, comparable within an allelic series)"
same,binding signal,PAX4 [9],"9.25 upbm affinity estimate (log intensity, higher = more binding, comparable within an allelic series)"
CGGCTGAG,binding signal,PAX4 [1],"9.44 upbm affinity estimate (log intensity, higher = more binding, comparable within an allelic series)"
same,binding signal,PAX4 [2],"9.36 upbm affinity estimate (log intensity, higher = more binding, comparable within an allelic series)"
same,binding signal,ALX3 [10],"7.73 upbm affinity estimate (log intensity, higher = more binding, comparable within an allelic series)"
same,binding signal,PAX4 [3],"9.42 upbm affinity estimate (log intensity, higher = more binding, comparable within an allelic series)"
same,binding signal,PAX4 [4],"9.34 upbm affinity estimate (log intensity, higher = more binding, comparable within an allelic series)"
same,binding signal,ALX3 [11],"7.82 upbm affinity estimate (log intensity, higher = more binding, comparable within an allelic series)"
same,binding signal,PAX4 [5],"9.23 upbm affinity estimate (log intensity, higher = more binding, comparable within an allelic series)"
same,binding signal,ALX3 [12],"7.79 upbm affinity estimate (log intensity, higher = more binding, comparable within an allelic series)"
same,binding signal,ALX3 [13],"7.77 upbm affinity estimate (log intensity, higher = more binding, comparable within an allelic series)"
same,binding signal,PAX4 [9],"9.35 upbm affinity estimate (log intensity, higher = more binding, comparable within an allelic series)"
same,binding signal,ALX3 [14],"7.7 upbm affinity estimate (log intensity, higher = more binding, comparable within an allelic series)"
CCTCCCCC,binding signal,PAX4 [1],"9.47 upbm affinity estimate (log intensity, higher = more binding, comparable within an allelic series)"
same,binding signal,PAX4 [2],"9.49 upbm affinity estimate (log intensity, higher = more binding, comparable within an allelic series)"
same,binding signal,HOXD13 [15],"9.14 upbm affinity estimate (log intensity, higher = more binding, comparable within an allelic series)"
same,binding signal,PAX4 [3],"9.57 upbm affinity estimate (log intensity, higher = more binding, comparable within an allelic series)"
same,binding signal,HOXD13 [16],"9.51 upbm affinity estimate (log intensity, higher = more binding, comparable within an allelic series)"
same,binding signal,PAX4 [4],"9.21 upbm affinity estimate (log intensity, higher = more binding, comparable within an allelic series)"
same,binding signal,PAX4 [5],"9.2 upbm affinity estimate (log intensity, higher = more binding, comparable within an allelic series)"
same,binding signal,HOXD13 [17],"9.46 upbm affinity estimate (log intensity, higher = more binding, comparable within an allelic series)"
same,binding signal,PAX4 [9],"9.23 upbm affinity estimate (log intensity, higher = more binding, comparable within an allelic series)"
AAAATCAG,binding signal,PAX4 [1],"10.5 upbm affinity estimate (log intensity, higher = more binding, comparable within an allelic series)"
same,binding signal,PAX4 [2],"10.7 upbm affinity estimate (log intensity, higher = more binding, comparable within an allelic series)"
same,binding signal,PAX4 [3],"10.6 upbm affinity estimate (log intensity, higher = more binding, comparable within an allelic series)"
same,binding signal,PAX4 [4],"10.1 upbm affinity estimate (log intensity, higher = more binding, comparable within an allelic series)"
CGTCCCCC,binding signal,PAX4 [1],"9.1 upbm affinity estimate (log intensity, higher = more binding, comparable within an allelic series)"
same,binding signal,PAX4 [2],"9.14 upbm affinity estimate (log intensity, higher = more binding, comparable within an allelic series)"
same,binding signal,NKX2-6 [18],"9.4 upbm affinity estimate (log intensity, higher = more binding, comparable within an allelic series)"
same,binding signal,PAX4 [3],"9.11 upbm affinity estimate (log intensity, higher = more binding, comparable within an allelic series)"
same,binding signal,PAX4 [4],"9.08 upbm affinity estimate (log intensity, higher = more binding, comparable within an allelic series)"
same,binding signal,PAX4 [5],"9.19 upbm affinity estimate (log intensity, higher = more binding, comparable within an allelic series)"
same,binding signal,NKX2-6 [19],"9.03 upbm affinity estimate (log intensity, higher = more binding, comparable within an allelic series)"
same,binding signal,PAX4 [9],"9.21 upbm affinity estimate (log intensity, higher = more binding, comparable within an allelic series)"
CGGCTTTC,binding signal,PAX4 [1],"9.21 upbm affinity estimate (log intensity, higher = more binding, comparable within an allelic series)"
same,binding signal,PAX4 [2],"9.26 upbm affinity estimate (log intensity, higher = more binding, comparable within an allelic series)"
same,binding signal,HOXD13 [15],"9.51 upbm affinity estimate (log intensity, higher = more binding, comparable within an allelic series)"
same,binding signal,PAX4 [3],"9.27 upbm affinity estimate (log intensity, higher = more binding, comparable within an allelic series)"
same,binding signal,HOXD13 [16],"9.48 upbm affinity estimate (log intensity, higher = more binding, comparable within an allelic series)"
same,binding signal,PAX4 [4],"9.3 upbm affinity estimate (log intensity, higher = more binding, comparable within an allelic series)"
same,binding signal,PAX4 [5],"9.24 upbm affinity estimate (log intensity, higher = more binding, comparable within an allelic series)"
same,binding signal,HOXD13 [17],"9.54 upbm affinity estimate (log intensity, higher = more binding, comparable within an allelic series)"
same,binding signal,PAX4 [9],"9.29 upbm affinity estimate (log intensity, higher = more binding, comparable within an allelic series)"
CGGAGGGC,binding signal,PAX4 [1],"9.09 upbm affinity estimate (log intensity, higher = more binding, comparable within an allelic series)"
same,binding signal,PAX4 [2],"9.28 upbm affinity estimate (log intensity, higher = more binding, comparable within an allelic series)"
same,binding signal,HOXA2 [20],"7.21 upbm affinity estimate (log intensity, higher = more binding, comparable within an allelic series)"
same,binding signal,PAX4 [3],"9.19 upbm affinity estimate (log intensity, higher = more binding, comparable within an allelic series)"
same,binding signal,PITX2,"7.96 upbm affinity estimate (log intensity, higher = more binding, comparable within an allelic series)"
same,binding signal,HOXA2 [21],"10.3 upbm affinity estimate (log intensity, higher = more binding, comparable within an allelic series)"
same,binding signal,PAX4 [4],"9.08 upbm affinity estimate (log intensity, higher = more binding, comparable within an allelic series)"
same,binding signal,PAX4 [5],"9 upbm affinity estimate (log intensity, higher = more binding, comparable within an allelic series)"
same,binding signal,PAX4 [9],"9.1 upbm affinity estimate (log intensity, higher = more binding, comparable within an allelic series)"
same,binding signal,HOXA2 [22],"10.3 upbm affinity estimate (log intensity, higher = more binding, comparable within an allelic series)"
same,binding signal,HOXA2 [23],"7.24 upbm affinity estimate (log intensity, higher = more binding, comparable within an allelic series)"
CGGCGTCA,binding signal,PAX4 [1],"9.36 upbm affinity estimate (log intensity, higher = more binding, comparable within an allelic series)"
same,binding signal,PAX4 [2],"9.43 upbm affinity estimate (log intensity, higher = more binding, comparable within an allelic series)"
same,binding signal,HOXD13 [15],"9.54 upbm affinity estimate (log intensity, higher = more binding, comparable within an allelic series)"
same,binding signal,PAX4 [3],"9.37 upbm affinity estimate (log intensity, higher = more binding, comparable within an allelic series)"
same,binding signal,PITX2,"8.08 upbm affinity estimate (log intensity, higher = more binding, comparable within an allelic series)"
same,binding signal,HOXD13 [16],"9.49 upbm affinity estimate (log intensity, higher = more binding, comparable within an allelic series)"
same,binding signal,PAX4 [4],"9.21 upbm affinity estimate (log intensity, higher = more binding, comparable within an allelic series)"
same,binding signal,PAX4 [5],"9.24 upbm affinity estimate (log intensity, higher = more binding, comparable within an allelic series)"
same,binding signal,HOXD13 [17],"9.61 upbm affinity estimate (log intensity, higher = more binding, comparable within an allelic series)"
same,binding signal,PAX4 [9],"9.35 upbm affinity estimate (log intensity, higher = more binding, comparable within an allelic series)"
